From PubChem
Rows were chosen to be rich in hits. Some 3.4% of all compounds tested hit in one or more screens of this group.
sPLA2-III inh – human group III sPLA2 inhibitors, primary screen, biochemical, QFRET, BODIPY PC-A2 liposome substrate | inhibition, % at 12.2 µM | QFRET BODIPY PC-A2 liposome hydrolysis, fluorescence | 370,000 compounds, 0.56% hits | Group 3 secretory phospholipase A2 (Homo sapiens), Q9NZ20;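 active means inhibition above mean plus 3 SD of compounds lying within the high and low control bounds, cut at about 19% in these data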;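 further: 0% = median of test compound wells and 100% = no enzyme DMSO wells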
ADAM17 inh – ADAM17 inhibitors, primary screen, biochemical, QFRET; Disintegrin and metalloproteinase domain-containing protein 17 (Homo sapiens), P78536; recombinant ADAM17, EDANS/DABCYL FRET peptide cleavage; inhibition, % at 6.95 µM; 370,000 compounds, 0.83% hits; AID 720648, 2013;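 active means inhibition above the mean of compounds lying between control limits plus 3 SD, set per campaign, cut at about 8.5% in these data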;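 further: 0% = DMSO-only wells as the low control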
PLC-beta3 inh – human PLC-beta3 inhibitors, primary screen, biochemical, fluorescence. Purified PLC-beta3, fluorogenic substrate. inhibition, % at 12.2 µM. 370,000 compounds, 0.18% hits. AID 720704, 2013; in the data active means inhibition above about 11%;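 further: 0% = median of compound wells on plate and 100% = full blocker control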
proKLK7 act – proKLK7 zymogen activators, primary screen, biochemical, fluorescence intensity. purified proKLK7, EDANS-DABCYL substrate fluorescence; 100% is mature enzyme control, 0% vehicle. activation, % at 7 µM. 370,000 compounds, 0.9% hits;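 active means activation above the mean of all tested compounds plus 3 SD, computed per campaign excluding outliers beyond control limits, cut at about 13% in these data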
PLC-gamma1 inh – PLC-gamma1 enzyme inhibitors, primary screen, biochemical, fluorescence, purified enzyme. fluorogenic substrate. inhibition, % at 12.2 µM. 370,000 compounds, 0.84% hits
ADAM10 inh – human ADAM10 inhibitors, primary screen, biochemical, QFRET, HTS; Disintegrin and metalloproteinase domain-containing protein 10 (Homo sapiens), O14672; recombinant ADAM10, EDANS/DABCYL FRET peptide cleavage, 3 h; inhibition, % at 7 µM; 370,000 compounds, 0.62% hits;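 active means inhibition above a per-campaign cutoff equal to the mean of compounds falling between control-based bounds plus 3 SD, cut at about 20% in these data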;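 further: 0% = DMSO wells while the 100% control is not disclosed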
PLCgamma1 ctr – PLC-gamma1 enzyme inhibitors, counter-screen for PLC-beta3 inhibitor project, biochemical, fluorescence; shares compounds with PLC-gamma1 inh; purified PLC-gamma1, fluorogenic substrate; 3,300 compounds, 3.1% hits; inhibition, % at 12.3 µM
PLCb3 confirm – PLC-beta3 inhibitor confirmation, biochemical, fluorescence, purified enzyme | 3,300 compounds, 1% hits | fluorogenic substrate fluorescence | inhibition, % at 12.3 µM | shares compounds with PLC-gamma1 inh; in the data active means inhibition above about 11%
The depositor's hits bear a star; · = no result shown. Unless noted, no stated cut-off is given here; in the data, active means inhibition above about 9.5%; inactive means the rest.

SMILES	sPLA2-III inh	ADAM17 inh	PLC-beta3 inh	proKLK7 act	PLC-gamma1 inh	ADAM10 inh	PLCgamma1 ctr	PLCb3 confirm
Cc1cc(OCCCC(=O)NCCc2ccccn2)ccc1Cl	3	3	-6	0	9.5*	1	-2	-2
Cc1ccc(/C=N/NC(=O)c2c(C)nc3ccc(Cl)cn23)cc1	3	1	-5	0	3	6	·	·
CCCCn1cnc2c1c(=O)[nH]c(=O)n2CCCC	5	2	11*	0	7	-2	-4	7
CC(C)CN(C(=O)COC(=O)Cc1n[nH]c(=O)c2ccccc12)C1CCS(=O)(=O)C1 (centres undefined)	2	-4	2	0	12*	-7	-7	-2
O=C(O)C1CCCCN1C(=O)c1ccc(S(=O)(=O)N2CCCCCC2)cc1 (centres undefined)	1	-2	-3	0	1	-9	·	·
CCOc1ccccc1OCCCC(=O)N1CCN(S(=O)(=O)c2ccc(Cl)cc2)CC1	-3	-3	0	0	0	-7	·	·
CC(C)CNC(=O)CSc1n[nH]c(=O)n1CCc1ccccc1	1	-1	-2	0	13*	2	-1	-2
O=C(CSc1nnc(CNC(=O)c2c(F)cccc2F)o1)NCc1ccc2c(c1)OCO2	-3	-3	-1	1	1	-4	·	·
O=C1CC(NS(=O)(=O)c2ccc([N+](=O)[O-])cc2)CN1c1ccc2c(c1)OCCO2 (centres undefined)	1	-6	-7	0	3	-11	·	·
O=C(Cc1ccc(Cl)cc1)NC1CCCN(Cc2ccccc2F)C1 (centres undefined)	4	0	-2	0	12*	7	-3	2
CCc1ccc(NS(=O)(=O)c2ccc3c(c2)CCN3C(=O)CCC(=O)O)cc1	-5	3	0	1	10*	6	-6	-5
CC(=O)NC1C(OCCOc2ccc(Cl)cc2Cl)OC(COC(C)=O)C(OC(C)=O)C1OC(C)=O (centres undefined)	2	3	4	0	10*	2	-4	-1
Cc1cc(C)cc(OCC(=O)NN2C(=O)c3ccccc3C2=O)c1	-2	-1	-2	0	-3	6	·	·
CC(=O)OCC(=O)[C@@]1(O)[C@H](C)C[C@H]2[C@@H]3CCC4=CC(=O)C=C[C@]4(C)[C@@]3(F)[C@@H](O)C[C@@]21C	3	4	4	0	9	9	·	·
COc1ccc(C)c2sc(NC(=O)C3=COCCO3)nc12	-24	-7	-32	0	-24	-8	·	·
Cc1onc(-c2c(Cl)cccc2Cl)c1C(=O)ONC(=O)c1cc(C(F)(F)F)cc(C(F)(F)F)c1	12	5	5	0	10*	2	4	4
C=C1[C@H](C)CN(S(=O)C(C)(C)C)[C@H]1CCO (some centres undefined)	13	-3	0	0	2	-14	·	·
COc1c(Cl)cc(Br)c(OC)c1C(=O)NC(=O)Nc1nc(C)cc(C)n1	7	1	1	0	11*	2	-2	-1
CC(=O)Nc1cccc(-c2nnc3n2CC(C)S3)c1 (centres undefined)	0	1	5	-1	15*	8	-6	-2
COc1cccc(C(=O)N(CN2CCCC2=O)c2cccc(Cl)c2)c1	-1	4	6	0	11*	-3	-2	0
CN(C)c1ccc(/C=N/NC(=O)c2nonc2N)cc1[N+](=O)[O-]	10	1	2	0	9.8*	-1	-3	5
COc1ccc(CCNC(=O)c2cccc(Br)c2)cc1OC	2	3	2	0	11*	5	-3	0
COC(=O)[C@H](C)NC(=O)c1cc2c(cn1)[nH]c1ccccc12	0	-37	-49	8	-29	-119	·	·
Nc1nc2cc3c(cc2cc1C(=O)NCCc1c[nH]c2ccccc12)OCO3	-42	-76	-85	-1	-64	-240	·	·
Cc1csc(SCC(=O)c2c(N)n(CC(C)C)c(=O)n(C)c2=O)n1	7	-2	-1	0	5	3	·	·
SMILES	sPLA2-III inh	ADAM17 inh	PLC-beta3 inh	proKLK7 act	PLC-gamma1 inh	ADAM10 inh	PLCgamma1 ctr	PLCb3 confirm
O=S(=O)(c1ccc(-c2n[nH]c(=S)o2)cc1)N1CCCCC1	12	-8	-146	-1	-104	-6	·	·
C[C@H](O)[C@@H]1CN2CCc3ccc(-c4ccc5c(c4)OCO5)cc3[C@@H]2C[C@@H]1N(C)Cc1cc(Cl)cc(Cl)c1	-2	-1	3	0	3	-17	·	·
Cc1ccc(CNC(=O)c2c(-c3ccccc3)sc3ccccc23)o1	3	-2	-2	0	2	3	·	·
O=C(Nc1ccccc1C(=O)Nc1ccc(Br)cn1)c1cccc([N+](=O)[O-])c1	12	-6	-7	0	10*	-11	-9	-2
CN(CC(=O)Nc1cccc(F)c1)C(=O)CCCc1cccs1	1	7	10	0	13*	11	-1	0
CC1(c2ccccc2)NC(=O)N(CC(=O)Nc2cc(S(=O)(=O)N3CCOCC3)ccc2Cl)C1=O (centres undefined)	1	-2	-6	0	0	-2	·	·
CN(C)CCCNS(=O)(=O)c1ccc(NC2CCCCCC2)c([N+](=O)[O-])c1	-26	2	-4	0	15*	-1	-2	4
CCOc1cccc(CN2CCCC(CCC(=O)NCc3ccccc3F)C2)c1O (centres undefined)	5	5	11*	-1	11*	0	-6	0
CCOc1ccc(S(=O)(=O)N2CCC(C(=O)N3CCCC3)CC2)cc1C	-2	-4	3	-1	11*	-5	3	2
O=C(Cc1cccs1)Nc1ccc(F)c(S(=O)(=O)N2CCOCC2)c1	-3	4	1	-1	9.9*	4	-5	-1
CCCN(CCC)CCNC(=O)c1cc2c(-c3ccc(Cl)cc3)nn(C)c2s1	-5	-131	-101	4	-68	-339	·	·
COc1cccc(CNS(=O)(=O)c2cc(Br)ccc2Br)c1OC	-2	2	-4	0	4	-9	·	·
CCCOP(=O)(c1ccc(N(C)C)cc1)C(O)c1ccccc1OC (centres undefined)	10	-1	5	0	10*	2	-1	1
COc1ccc2c(c1)C(SCC(=O)NCCc1ccc(Cl)cc1)CC(C)(C)O2 (centres undefined)	-19	7	1	0	2	19	·	·
COc1cccc(NC(=O)COC(=O)C2CCN(S(=O)(=O)c3cccs3)CC2)c1	-19	3	1	0	3	7	·	·
